Among all 370,000 compounds or so, about 2,800 (0.76%) were called active. Rule as the data show it: active = inhibition above about 21%; inactive = the rest. For the sample, actives were picked, then their nearest neighbours and some compounds at random.

In PubChem BioAssay AID687016 (The Scripps Research Institute Molecular Screening Center, 2013) one finds inhibition data, which are given here for 24 molecules.

The test deals with E3 ubiquitin-protein ligase UHRF1 (Homo sapiens) (UniProt Q96T88). Nature of the test: blockers of UHRF1 binding to methyl-oligo – biochemical, TR-FRET, human UHRF1, single concentration, counter-screen for MBD2 inhibitor project, primary screen (AID 687016).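 Also: UHRF1 SRA domain binding a hemimethylated CpG hairpin DNA probe; 0% = median of test compound wells and 100% = reference inhibitor.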 To be noted: UHRF1 binding to methylated oligo, at 4.4 µM, hits give high values.
E3 ubiquitin-protein ligase UHRF1 (Homo sapiens), sequence (Q96T88 whole entry, looked up, the tested form may be a part): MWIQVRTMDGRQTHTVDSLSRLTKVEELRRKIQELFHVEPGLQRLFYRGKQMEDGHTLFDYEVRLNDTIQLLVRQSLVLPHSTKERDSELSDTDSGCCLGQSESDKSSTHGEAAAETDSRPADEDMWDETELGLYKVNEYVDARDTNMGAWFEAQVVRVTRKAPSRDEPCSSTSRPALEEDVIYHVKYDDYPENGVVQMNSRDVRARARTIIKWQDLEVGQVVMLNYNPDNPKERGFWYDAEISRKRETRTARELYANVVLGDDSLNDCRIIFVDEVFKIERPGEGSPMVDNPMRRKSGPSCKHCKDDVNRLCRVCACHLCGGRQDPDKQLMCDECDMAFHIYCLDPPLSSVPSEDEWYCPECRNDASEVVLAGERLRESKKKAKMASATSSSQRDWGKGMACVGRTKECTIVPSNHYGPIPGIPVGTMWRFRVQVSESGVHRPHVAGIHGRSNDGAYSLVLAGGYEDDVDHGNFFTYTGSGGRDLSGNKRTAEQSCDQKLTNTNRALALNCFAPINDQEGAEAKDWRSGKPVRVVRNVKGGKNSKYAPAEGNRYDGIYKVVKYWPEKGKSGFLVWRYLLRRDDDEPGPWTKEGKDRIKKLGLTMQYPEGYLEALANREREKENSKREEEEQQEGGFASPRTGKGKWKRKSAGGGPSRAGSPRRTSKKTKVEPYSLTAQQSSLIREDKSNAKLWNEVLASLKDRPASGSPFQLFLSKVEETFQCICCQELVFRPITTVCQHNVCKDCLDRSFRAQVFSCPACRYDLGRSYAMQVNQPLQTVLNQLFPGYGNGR
As a reminder, the inhibition is the relative decrease from the control value, in per cent. Turning to `CC(=O)c1cccc(-c2ccc(CN3C(CC(C)C)C(=O)N(Cc4cn(CC5CCCCC5)nn4)CCS3(=O)=O)cc2)c1` (centres undefined), the inhibition is 21% (active).

As for `Cc1ccc(C(=O)OCC(=O)NC2CCCCCCC2)cc1C`, the inhibition is 0.37% (inactive).

`Cc1c(NC(=S)Nc2ccccc2)c(=O)n(-c2ccccc2)n1C`: the inhibition is -4.22% (inactive).

Regarding `Clc1ccc(-n2c(COc3ccccc3)nnc2SCc2nc3ccccc3[nH]2)cc1`, the inhibition is -1.31% (inactive).

As for `CN(C)CCNC(=O)Cc1ccc([N+](=O)[O-])cc1`, the inhibition is -0.93% (inactive).

For the molecule `CCOC(=O)[C@]12CCCC3=C1N(CCC3)C(=O)[C@@H](CC(=O)N1CCSCC1)C2`, the inhibition is -0.01% (inactive).

With `CC(C)(C)N(CC#CCC(O)(c1ccccc1)C1CCCC1)CCO` (centres undefined), the inhibition is 24.7% (active).

As for `CCN(CC)Cc1nc2sc(C)c(C)c2c(=O)[nH]1`, the inhibition was 2.13% (inactive).

For the molecule `Cc1cc(C)n2ncc(C(=O)Nc3ccc4c(c3)OCCO4)c2n1`, the inhibition was -6.73% (inactive).

Consider `C=C1c2c(Cl)ccc(O)c2C(O)=C2C(=O)[C@]3(O)C(O)=C(C(N)=O)C(=O)[C@@H](N(C)C)[C@@H]3[C@@H](O)C12` (some centres undefined), for which the inhibition was 58.9% (active).

For `c1ccc(CNCc2ccc(CNCc3ccccc3)cc2)cc1`, the inhibition was -2.85% (inactive).

Regarding `Cc1ccc(OCCC(=O)OCC(=O)N2c3ccccc3NC(=O)C2(C)C)cc1`, the inhibition was 24.6% (active).

`COc1ccc(OC)c(S(=O)(=O)Nc2cccc(-c3ccc4nncn4n3)c2)c1`: the inhibition is -0.61% (inactive).

Take `C#CCNC(=O)C[C@H]1C[C@@]2(C(=O)OC)C(=C[C@H](C(C)C)O[C@@H]2C2CC2)N(Cc2ccco2)C1=O`: the inhibition is 1.95% (inactive).

As to `CSc1nnc(SCc2nc3sc(C(=O)O)c(C)c3c(=O)[nH]2)s1`, the inhibition is 32.3% (active).

Consider `COC(=O)[C@H](C(C)C)N1CCc2nnn(Cc3ccc(C)cc3)c2-c2ccccc2S1(=O)=O`, for which the inhibition was -0.67% (inactive).

Regarding `Fc1ccc2nc(COCc3nc4ccc(F)cc4[nH]3)[nH]c2c1`, the inhibition was 0.71% (inactive).

`CCCCCCCCNS(=O)(=O)/C=C/c1cc(C)ccc1CNC(=O)OC(C)(C)C`: the inhibition was -7.08% (inactive).

For `O=C(NCc1ccco1)c1ccc([N+](=O)[O-])cc1Cl`, the inhibition was 2.58% (inactive).

With `Cc1ccc(S(=O)(=O)N2CCN(C(=O)CCC(=O)NC3CCCc4ccccc43)CC2)cc1` (centres undefined), the inhibition was -0.03% (inactive).

Consider `Cc1ccccc1CSc1nnc(CCCCCNC(=O)OC(C)(C)C)o1`, for which the inhibition was 0.59% (inactive).

On to `Cc1ccc(-n2c(COc3ccccc3)nnc2SCC(=O)Nc2ccc3c(c2)OCCO3)cc1`, for which the inhibition was 1.6% (inactive).

Turning to `CCOC(=O)C1CCN(C(=O)C(C)(C)NC(=O)Nc2ccccc2Cl)CC1`, the inhibition was 0.18% (inactive).

Take `COC(=O)[C@]12C[C@H](CC(=O)NCCc3ccccc3OC)C(=O)N(Cc3ccco3)C1=C[C@H](C(C)C)O[C@@H]2C1CC1`: the inhibition is 3.75% (inactive).
